Reference: PubChem BioAssay (NCATS)
Records with an inconclusive call do not appear. Calls of active or inactive are those of the source. The call rests on the fitted dose curve; in most records, active means well fitted inhibition curve with a large enough effect; inconclusive means small, poorly fitted or top-dose-only effect; inactive means flat fitted curve, though single readings scatter.

What was measured:
[1] = qHTS profiling for inhibitors of Plasmodium falciparum proliferation (AID 504749); further: nearly all actives have a fitted effect of over 60% in size;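 on activity, negative = inhibition: 0% = DMSO vehicle and full inhibition = artemisinin control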; conditions: P. falciparum in erythrocytes, SYBR Green DNA, 72 h
How it was run: (§1)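 Three-day growth assay of blood-stage parasites in erythrocytes (0.3% parasitemia, 2.5% hematocrit) at 37 C, 5% CO2, quantified by SYBR Green DNA staining after overnight detergent lysis.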

3D7 = assay: as above; conditions: P. falciparum in erythrocytes, SYBR Green DNA, 72 h; series mostly up to 28.7 µM
How it was run: as §1

7G8 = assay: as above; conditions: P. falciparum in erythrocytes, SYBR Green DNA, 72 h; series mostly up to 28.7 µM
How it was run: as §1

AA1029 = assay: as above; conditions: P. falciparum in erythrocytes, SYBR Green DNA, 72 h; series mostly up to 28.7 µM
How it was run: as §1

AS120 = assay: as above; conditions: P. falciparum in erythrocytes, SYBR Green DNA, 72 h; series mostly up to 28.7 µM
How it was run: as §1

ATS189 = assay: as above; conditions: P. falciparum in erythrocytes, SYBR Green DNA, 72 h; series mostly up to 28.7 µM
How it was run: as §1

ATS95 = assay: as above; conditions: P. falciparum in erythrocytes, SYBR Green DNA, 72 h; series mostly up to 28.7 µM
How it was run: as §1

C2A = assay: as above; conditions: P. falciparum in erythrocytes, SYBR Green DNA, 72 h; series mostly up to 28.7 µM
How it was run: as §1

CP185 = assay: as above; conditions: P. falciparum in erythrocytes, SYBR Green DNA, 72 h; series mostly up to 28.7 µM
How it was run: as §1

CP191 = assay: as above; conditions: P. falciparum in erythrocytes, SYBR Green DNA, 72 h; series mostly up to 28.7 µM
How it was run: as §1

CP192 = assay: as above; conditions: P. falciparum in erythrocytes, SYBR Green DNA, 72 h; series mostly up to 28.7 µM
How it was run: as §1

CP194 = assay: as above; conditions: P. falciparum in erythrocytes, SYBR Green DNA, 72 h; series mostly up to 28.7 µM
How it was run: as §1

CP201 = assay: as above; conditions: P. falciparum in erythrocytes, SYBR Green DNA, 72 h; series mostly up to 28.7 µM
How it was run: as §1

CP203 = assay: as above; conditions: P. falciparum in erythrocytes, SYBR Green DNA, 72 h; series mostly up to 28.7 µM
How it was run: as §1

CP211 = assay: as above; conditions: P. falciparum in erythrocytes, SYBR Green DNA, 72 h; series mostly up to 28.7 µM
How it was run: as §1

CP215 = assay: as above; conditions: P. falciparum in erythrocytes, SYBR Green DNA, 72 h; series mostly up to 28.7 µM
How it was run: as §1

CP217 = assay: as above; conditions: P. falciparum in erythrocytes, SYBR Green DNA, 72 h; series mostly up to 28.7 µM
How it was run: as §1

CP237 = assay: as above; conditions: P. falciparum in erythrocytes, SYBR Green DNA, 72 h; series mostly up to 28.7 µM
How it was run: as §1

CP238 = assay: as above; conditions: P. falciparum in erythrocytes, SYBR Green DNA, 72 h; series mostly up to 28.7 µM
How it was run: as §1

[2] = at 12.8 µM (top of the series), parasite line A
[3] = at 12.8 µM (top of the series), parasite line B
[4] = at 28.7 µM (top of the series), parasite line A
[5] = at 28.7 µM (top of the series), parasite line B
Potency means the concentration at half of the fitted maximal effect.

NS(=O)(=O)c1cc2c(cc1C(F)(F)F)NCNS2(=O)=O
inactive: activity, negative = inhibition [1, 2] 2.71% | activity, negative = inhibition [1, 3] 5.88% | Potency (3D7) | Potency (7G8) | Potency (AA1029) | Potency (AS120) | Potency (ATS189) | Potency (ATS95) | Potency (C2A) | Potency (CP185) | outcome (CP191) | outcome (CP192) | outcome (CP194) | outcome (CP201) | Potency (CP203) | outcome (CP211) | Potency (CP215) | outcome (CP217) | Potency (CP237) | Potency (CP238)

COc1ccc(NS(=O)(=O)c2ccc(N)cc2)nn1
inactive: activity, negative = inhibition [1, 2] 2.8% | activity, negative = inhibition [1, 3] 13.5% | Potency (3D7) | Potency (7G8) | Potency (AA1029) | Potency (AS120) | Potency (ATS189) | Potency (ATS95) | Potency (C2A) | Potency (CP185) | outcome (CP191) | outcome (CP192) | outcome (CP194) | outcome (CP201) | Potency (CP203) | outcome (CP211) | Potency (CP215) | outcome (CP217) | Potency (CP237) | Potency (CP238)

CCCC(O)C(CC)CO (centres undefined)
inactive: activity, negative = inhibition [1, 4] 12.2% | activity, negative = inhibition [1, 5] 6.77% | Potency (3D7) | Potency (7G8) | Potency (AA1029) | Potency (AS120) | Potency (ATS189) | Potency (ATS95) | Potency (C2A) | Potency (CP185) | outcome (CP191) | outcome (CP192) | outcome (CP194) | outcome (CP201) | Potency (CP203) | outcome (CP211) | Potency (CP215) | outcome (CP217) | Potency (CP237) | Potency (CP238)

Cc1cccc(Nc2ccccc2C(=O)O)c1C
inactive: activity, negative = inhibition [1, 4] -4.38% | activity, negative = inhibition [1, 5] 15.2% | Potency (3D7) | Potency (7G8) | Potency (AA1029) | Potency (AS120) | Potency (ATS189) | Potency (ATS95) | Potency (C2A) | Potency (CP185) | outcome (CP191) | outcome (CP192) | outcome (CP194) | outcome (CP201) | Potency (CP203) | outcome (CP211) | Potency (CP215) | outcome (CP217) | Potency (CP237) | Potency (CP238)

Cc1cc(C)nc(NS(=O)(=O)c2ccc(N)cc2)n1
inactive: activity, negative = inhibition [1, 4] 7.93% | activity, negative = inhibition [1, 5] 10.9% | Potency (3D7) | Potency (7G8) | Potency (AA1029) | Potency (AS120) | Potency (ATS189) | Potency (ATS95) | Potency (C2A) | Potency (CP185) | outcome (CP191) | outcome (CP192) | outcome (CP194) | outcome (CP201) | Potency (CP203) | outcome (CP211) | Potency (CP215) | outcome (CP217) | Potency (CP237) | Potency (CP238)

NCC1CCC(C(=O)Oc2ccc(CCC(=O)O)cc2)CC1 (centres undefined)
inactive: activity, negative = inhibition [1, 4] -0.969% | activity, negative = inhibition [1, 5] 4.31% | Potency (3D7) | Potency (7G8) | Potency (AA1029) | Potency (AS120) | Potency (ATS189) | Potency (ATS95) | Potency (C2A) | Potency (CP185) | outcome (CP191) | outcome (CP192) | outcome (CP194) | outcome (CP201) | Potency (CP203) | outcome (CP211) | Potency (CP215) | outcome (CP217) | Potency (CP237) | Potency (CP238)

CCCCCC(N)=O
inactive: activity, negative = inhibition [1, 4] 6.64% | activity, negative = inhibition [1, 5] 8.74% | Potency (3D7) | Potency (7G8) | Potency (AA1029) | Potency (AS120) | Potency (ATS189) | Potency (ATS95) | Potency (C2A) | Potency (CP185) | outcome (CP191) | outcome (CP192) | outcome (CP194) | outcome (CP201) | Potency (CP203) | outcome (CP211) | Potency (CP215) | outcome (CP217) | Potency (CP237) | Potency (CP238)

COc1ccc(Cc2cnc(N)nc2N)cc1OC
active: Potency ([1]; parasite line A) 3.55 µM | Potency ([1]; parasite line B) 8.91 µM | Potency (3D7) 7.08 µM
inactive: Potency (7G8) | Potency (AA1029) | Potency (AS120) | Potency (ATS189) | Potency (ATS95) | Potency (C2A) | Potency (CP185) | outcome (CP191) | outcome (CP192) | outcome (CP194) | outcome (CP201) | Potency (CP203) | outcome (CP211) | Potency (CP215) | outcome (CP217) | Potency (CP237) | Potency (CP238)

O=C(O)c1ccccc1C(=O)Nc1ccc(S(=O)(=O)Nc2nccs2)cc1
inactive: activity, negative = inhibition [1, 4] 16.3% | activity, negative = inhibition [1, 5] 12.3% | Potency (3D7) | Potency (7G8) | Potency (AA1029) | Potency (AS120) | Potency (ATS189) | Potency (ATS95) | Potency (C2A) | Potency (CP185) | outcome (CP191) | outcome (CP192) | outcome (CP194) | outcome (CP201) | Potency (CP203) | outcome (CP211) | Potency (CP215) | outcome (CP217) | Potency (CP237) | Potency (CP238)

COc1ccccc1Oc1c(NS(=O)(=O)c2ccc(C(C)(C)C)cc2)nc(-c2ncccn2)nc1OCCO
inactive: activity, negative = inhibition [1, 4] -4.92% | activity, negative = inhibition [1, 5] -14.6% | Potency (3D7) | Potency (7G8) | Potency (AA1029) | Potency (AS120) | Potency (ATS189) | Potency (ATS95) | Potency (C2A) | Potency (CP185) | outcome (CP191) | outcome (CP192) | outcome (CP194) | outcome (CP201) | Potency (CP203) | outcome (CP211) | outcome (CP217) | Potency (CP237) | Potency (CP238)
